# Results as given in the antibiotic and cytotoxicity screens of Wong et al. (2023).
# About 1,500 (3.8%) of roughly 39,000 compounds were called active. This is one part of a sample in which actives are shown more often than they occur.
# System: HSkMC (human skeletal muscle cells)
# Test: cytotoxicity call (relative viability < 0.9)
# Settings: 10 µM
row,Structure (SMILES),cytotoxicity call
1,C[C@@H]1CCCCO[C@H](CN(C)Cc2ccc(C(F)(F)F)cc2)[C@H](C)CN([C@H](C)CO)C(=O)c2cc(NS(=O)(=O)c3cccs3)ccc2O1,inactive
2,COc1ccc(S(=O)(=O)Nc2ccc3c(c2)CC(=O)N([C@@H](C)CO)C[C@H](C)[C@@H](CN(C)S(=O)(=O)c2ccc(C)cc2)O3)cc1,inactive
3,COCCNCc1ccc(-c2cc3nccc(Oc4ccc(NC(=S)NC(=O)Cc5ccc(F)cc5)cc4F)c3s2)nc1,active
4,Cc1ccc(S(=O)(=O)N(C)C[C@@H]2Oc3c(NS(=O)(=O)c4ccccc4)cccc3C(=O)N([C@@H](C)CO)C[C@H]2C)cc1,inactive
5,O=C(O)c1cc2sccc2s1,inactive
6,C[C@H]1CCCCO[C@@H](CN(C)C(=O)c2ccccc2)[C@@H](C)CN([C@@H](C)CO)C(=O)c2cc(NC(=O)Nc3ccc(C(F)(F)F)cc3)ccc2O1,inactive
7,C[C@@H]1CN([C@H](C)CO)C(=O)c2cc(C3=CCCC3)cnc2O[C@@H]1CN(C)C(=O)c1ccc2c(c1)OCO2,inactive
8,COc1ccc(S(=O)(=O)N(C)C[C@H]2Oc3ccc(NC(=O)Cn4cnnn4)cc3CC(=O)N([C@@H](C)CO)C[C@H]2C)cc1,inactive
9,C=CCN(C(=O)[C@H]1N(CCOCCO)C(=O)[C@H]2[C@H](C(=O)O)[C@@H]3C=C[C@@]21O3)c1ccc(OC)cc1,inactive
10,NCc1nncn1-c1ccccc1,inactive
11,C[C@@H]1CN([C@H](C)CO)C(=O)CCCn2nncc2CO[C@@H]1CN(C)S(=O)(=O)c1ccc(Oc2ccccc2)cc1,inactive
12,CCc1ccc(NC(=S)Nc2ccccc2C(C)C)cc1,inactive
13,C[C@H]1CC=CC[C@@H](c2ccc3c(c2)OCO3)NC(=O)[C@H](Cc2ccccc2)N(C)C(=O)c2ccccc2O1,inactive
14,CC(C)NC(=O)N(C)C[C@@H]1Oc2ccc(NS(=O)(=O)c3ccccc3)cc2C(=O)N([C@@H](C)CO)C[C@@H]1C,inactive
15,COc1ccc(COCC23Oc4ccccc4[C@H]([C@H]2CO[Si](C)(C)C(C)(C)C)n2c(c4ccccc4c(-c4ccccc4)c2=O)N3C)cc1,active
16,COCC(=O)Nc1ccc2c(c1)OC[C@@H](C)N(C(=O)c1ccccc1F)C[C@@H](C)[C@@H](OC)CN(C)C2=O,inactive
17,C[C@@H]1CN([C@@H](C)CO)C(=O)c2c(c3ccccc3n2C)-c2ccccc2CO[C@H]1CN(C)C(=O)[C@H](C)c1ccccc1,inactive
18,Cc1cc(C(=O)Nc2cccc3c2O[C@H](CN(C)S(=O)(=O)c2cccs2)[C@H](C)CN([C@H](C)CO)C3=O)n(C)n1,inactive
19,C[C@H]1CN([C@@H](C)CO)C(=O)c2cc(NC(=O)C3CCCCC3)ccc2O[C@H]1CN(C)Cc1ccc(C(=O)Nc2ccccc2N)cc1,inactive
20,COc1ccc(S(=O)(=O)Nc2ccc3c(c2)C(=O)N([C@@H](C)CO)C[C@H](C)[C@H](CN(C)Cc2ccncc2)O3)cc1,inactive
21,C[C@@H]1CN([C@@H](C)CO)C(=O)c2cc(NC(=O)Cn3cnnn3)ccc2O[C@@H]1CN(C)S(=O)(=O)c1ccccc1,inactive

row,Structure (SMILES),cytotoxicity call
1,Cc1noc(C)c1NC(=O)N(C)C[C@H]1OCCCC[C@H](C)Oc2ccc(NS(=O)(=O)c3ccc(F)cc3)cc2C(=O)N([C@@H](C)CO)C[C@H]1C,inactive
2,C[C@H](CO)N1C[C@H](C)[C@H](CN(C)S(=O)(=O)c2ccccc2)Oc2ccc(NC(=O)CCC(F)(F)F)cc2CC1=O,inactive
3,C[C@H]1CN([C@@H](C)CO)C(=O)Cc2cc(NC(=O)Cc3cn(C)c4ccccc34)ccc2O[C@H]1CN(C)Cc1ccc(Cl)c(Cl)c1,active
4,CCN(CC)CCCCNc1ncc2cc(-c3cc(OC)cc(OC)c3)c(NC(=O)NC(C)(C)C)nc2n1,active
5,C[C@@H]1CN([C@H](C)CO)C(=O)c2cc(NC(=O)CCCCCC(=O)Nc3ccccc3N)ccc2O[C@H]1CN(C)C(=O)Nc1ccc(F)cc1,inactive
6,N#Cc1c(N)nc(SCc2csc(-c3ccc(Cl)cc3)n2)c(C#N)c1-c1ccc(OCCO)cc1,active
7,Cc1ccc(S(=O)(=O)Nc2ccc3c(c2)C(=O)N([C@@H](C)CO)C[C@@H](C)[C@@H](CN(C)C(=O)NC2CCCCC2)OCCCC[C@H](C)O3)cc1,inactive
8,Cc1noc(C)c1NC(=O)N(C)C[C@@H]1OCCCC[C@H](C)Oc2ccc(NC(=O)NC3CCCCC3)cc2C(=O)N([C@@H](C)CO)C[C@H]1C,inactive
9,CCCCCCc1ccc(O)cc1O.Nc1c2ccccc2nc2ccccc12,inactive
10,O=C(O)CSCC(=O)N1CCCCC1,inactive
11,C[C@@H]1CN([C@H](C)CO)C(=O)c2cc(NC(=O)Nc3ccc(C(F)(F)F)cc3)ccc2O[C@@H](C)CCCCO[C@@H]1CN(C)C(=O)NC1CCCCC1,inactive
12,Cn1c(=O)[nH]c(=O)c2c1nc(N1CCN(CCO)CC1)n2CC(=O)c1ccccc1,inactive
13,C[C@H]1CN([C@@H](C)CO)C(=O)Cc2cc(NS(C)(=O)=O)ccc2O[C@@H]1CN(C)C(=O)Nc1ccc2c(c1)OCO2,inactive
14,O=C(O)[C@H](O)c1ccc(F)cc1,inactive
15,C[C@@H]1CN([C@@H](C)CO)C(=O)c2cc(NC(=O)Nc3ccc(C(F)(F)F)cc3)ccc2O[C@@H]1CN(C)C(=O)Nc1ccc2c(c1)OCO2,active
16,CC(=O)Oc1ccccc1C(=O)Nc1ncc([N+](=O)[O-])s1,active
17,C[C@@H]1CCCCO[C@@H](CN(C)C(=O)Cc2ccccc2)[C@@H](C)CN([C@H](C)CO)C(=O)c2cc(NC(=O)c3ccccc3)ccc2O1,inactive
18,C[C@@H]1CN([C@H](C)CO)C(=O)c2cc(NS(=O)(=O)c3ccc(Cl)cc3)ccc2O[C@@H](C)CCCCO[C@@H]1CN(C)Cc1ccc(C(F)(F)F)cc1,inactive
19,OC[C@@H]1CC[C@@H]2O[C@H](CCc3ccc(C#CCc4ccccc4)cc3)[C@@H](n3cc(-c4ccccc4)nn3)C[C@@H]2O1,inactive
20,C[C@@H]1CCCCO[C@@H](CN(C)Cc2ccc(Cl)c(Cl)c2)[C@@H](C)CN([C@H](C)CO)C(=O)c2cc(NS(=O)(=O)c3ccccc3)ccc2O1,inactive
21,COC(=O)[C@]12CCC(C)(C)C[C@H]1[C@H]1C(=O)C=C3[C@@]4(C)C=C(C#N)C(=O)C(C)(C)[C@@H]4CC[C@@]3(C)[C@]1(C)CC2,active
